According to PubChem BioAssay AID1159580 (chemical genetic matrix, 2015):
The campaign covered roughly 5,500 compounds. About 2,000 (36%) were called active. Inconclusive results (about 18%) are left out. Rule as the data show it: active = normalized growth mostly below about 0.91 (no sharp cut-off); inconclusive = no clear call, values can overlap the other calls; inactive = mostly above about 0.92. The list shows a part of the results.

Test: chemical genetic growth profiling, strain panel (AID 1159580);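 also: tested at 20 µM; growth read once vehicle control cultures reached saturation at 30 °C; 1 = growth at the plate median or of vehicle wells; lower values mean less growth of the strain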
Conditions: S. cerevisiae deletion strains, growth OD

Measured: normalized growth

COc1cc(OC)c(C(C)=O)c(O)c1C
active: locus YBR009C, strain hhf1, stronger effect = lower value 0.88 | locus YBR023C, strain chs3, stronger effect = lower value 0.905 | locus YCL011C, strain gbp2, stronger effect = lower value 0.905 | locus YDR159W, strain sac3, stronger effect = lower value 0.847 | locus YER155C, strain BEM2 (second series), stronger effect = lower value 0.735 | locus YGL227W, strain vid30, stronger effect = lower value 0.913 | locus YGL240W, strain doc1, stronger effect = lower value 0.812 | locus YLR221C, strain rsa3, stronger effect = lower value 0.884 | locus YLR262C, strain YPT6 (second series), stronger effect = lower value 0.856 | locus YLR320W, strain mms22, stronger effect = lower value 0.87 | locus YML120C, strain ndi1, stronger effect = lower value 0.889 | locus YOR270C, strain vph1, stronger effect = lower value 0.744 | locus YOR290C, strain snf2, stronger effect = lower value 0.83
inactive: locus YAL021C, strain ccr4, stronger effect = lower value 0.991 | locus YAL026C, strain drs2, stronger effect = lower value 0.908 | locus YAL030W, strain snc1, stronger effect = lower value 0.953 | locus YBL061C, strain skt5, stronger effect = lower value 0.923 | locus YBR171W, strain sec66, stronger effect = lower value 0.945 | locus YBR231C, strain swc5, stronger effect = lower value 0.934 | locus YBR279W, strain paf1, stronger effect = lower value 0.951 | locus YCL016C, strain dcc1, stronger effect = lower value 0.956 | locus YCL061C, strain MRC1, stronger effect = lower value 0.937 | locus YCL069W, strain vba3, stronger effect = lower value 0.942 | locus YCR088W, strain abp1, stronger effect = lower value 0.937 | locus YDL005C, strain med2, stronger effect = lower value 0.978 | locus YDL040C, strain nat1, stronger effect = lower value 0.949 | locus YDR001C, strain nth1, stronger effect = lower value 0.939 | locus YDR069C, strain doa4, stronger effect = lower value 0.948 | locus YDR137W, strain rgp1, stronger effect = lower value 0.859 | locus YDR195W, strain ref2 1.13 | locus YDR297W, strain sur2, stronger effect = lower value 0.941 | locus YDR334W, strain swr1, stronger effect = lower value 0.946 | locus YDR335W, strain msn5, stronger effect = lower value 0.95 | locus YDR392W, strain spt3, stronger effect = lower value 0.758 | locus YEL003W, strain gim4, stronger effect = lower value 0.923 | locus YEL037C, strain rad23, stronger effect = lower value 0.938 | locus YEL061C, strain CIN8 (second series), stronger effect = lower value 0.931 | locus YER015W, strain faa2, stronger effect = lower value 0.955 | locus YER016W, strain bim1, stronger effect = lower value 0.954 | locus YER111C, strain swi4, stronger effect = lower value 0.95 | locus YFR010W, strain ubp6, stronger effect = lower value 0.932 | locus YGL167C, strain pmr1, stronger effect = lower value 0.945 | locus YGL173C, strain kem1, stronger effect = lower value 0.921 | locus YGL253W, strain hxk2, stronger effect = lower value 0.935 | locus YHR013C, strain ard1, stronger effect = lower value 0.875 | locus YHR027C, strain rpn1, stronger effect = lower value 0.969 | locus YHR030C, strain SLT2, stronger effect = lower value 0.931 | locus YHR079C, strain IRE1, stronger effect = lower value 0.935 | locus YHR142W, strain chs7, stronger effect = lower value 0.877 | locus YJL092W, strain hpr5, stronger effect = lower value 0.946 | locus YJL095W, strain BCK1 (second series), stronger effect = lower value 0.944 | locus YJL095W, strain BCK1, stronger effect = lower value 0.927 | locus YJL115W, strain asf1, stronger effect = lower value 0.944 | locus YJL129C, strain trk1, stronger effect = lower value 0.903 | locus YJL154C, strain vps35, stronger effect = lower value 0.939 | locus YJL164C, strain tpk1, stronger effect = lower value 0.93 | locus YJL166W, strain qcr8, stronger effect = lower value 0.912 | locus YJL187C, strain SWE1, stronger effect = lower value 0.945 | locus YJR066W, strain TOR1, stronger effect = lower value 0.855 | locus YKL160W, strain elf1, stronger effect = lower value 0.956 | locus YKR026C, strain gcn3, stronger effect = lower value 0.93 | locus YKR091W, strain srl3, stronger effect = lower value 0.946 | locus YLL001W, strain dnm1, stronger effect = lower value 0.939 | locus YLL026W, stronger effect = lower value 0.953 | locus YLL041C, strain sdh2, stronger effect = lower value 0.961 | locus YLR027C, strain aat2, stronger effect = lower value 0.962 | locus YLR113W, strain HOG1, stronger effect = lower value 0.901 | locus YLR258W, strain gsy2, stronger effect = lower value 0.933 | locus YLR342W, strain FKS1, stronger effect = lower value 0.954 | locus YLR357W, strain rsc2, stronger effect = lower value 0.942 | locus YLR370C, strain arc18, stronger effect = lower value 0.938 | locus YLR384C, strain iki3, stronger effect = lower value 0.974 | locus YMR058W, strain fet3, stronger effect = lower value 0.908 | locus YMR125W, strain sto1, stronger effect = lower value 0.984 | locus YMR129W, stronger effect = lower value 0.944 | locus YMR205C, strain PFK2, stronger effect = lower value 0.903 | locus YMR231W, strain pep5, stronger effect = lower value 0.982 | locus YNL071W, strain lat1, stronger effect = lower value 0.919 | locus YNL183C, strain NPR1, stronger effect = lower value 0.887 | locus YNL209W, strain ssb2, stronger effect = lower value 0.96 | locus YNL248C, strain rpa49, stronger effect = lower value 0.917 | locus YNL322C, strain KRE1 (second series), stronger effect = lower value 0.927 | locus YNR049C, strain mso1, stronger effect = lower value 0.937 | locus YOR001W, strain rrp6, stronger effect = lower value 0.95 | locus YOR070C, strain gyp1, stronger effect = lower value 0.937 | locus YOR080W, strain dia2, stronger effect = lower value 0.943 | locus YOR083W, strain WHI5, stronger effect = lower value 0.942 | locus YOR106W, strain vam3, stronger effect = lower value 0.91 | locus YOR231W, strain MKK1, stronger effect = lower value 0.96 | locus YOR265W, strain rbl2, stronger effect = lower value 0.962 | locus YPL051W, strain arl3, stronger effect = lower value 0.972 | locus YPL078C, strain atp4, stronger effect = lower value 0.908 | locus YPL106C, strain sse1, stronger effect = lower value 0.9 | locus YPL240C, strain hsp82, stronger effect = lower value 0.94 | locus YPL256C, strain CLN2, stronger effect = lower value 0.91
